Among the data in PMC10726135, “HNF4α isoforms regulate the circadian balance between carbohydrate and lipid metabolism in the liver” are binding signal values, retold here.

In all, about 18,000 sequences were measured (“log2 normalized intensity”: median about 0.39, highest 2% from about 6.6 on). Many of the other results were omitted from the sample, so the highest values are more common in it than they were.

This test has as its target T1, HNF4alpha2 (COS-7 nuclear extract) (Homo sapiens, UniProt P41235 1-474).
T1 sequence: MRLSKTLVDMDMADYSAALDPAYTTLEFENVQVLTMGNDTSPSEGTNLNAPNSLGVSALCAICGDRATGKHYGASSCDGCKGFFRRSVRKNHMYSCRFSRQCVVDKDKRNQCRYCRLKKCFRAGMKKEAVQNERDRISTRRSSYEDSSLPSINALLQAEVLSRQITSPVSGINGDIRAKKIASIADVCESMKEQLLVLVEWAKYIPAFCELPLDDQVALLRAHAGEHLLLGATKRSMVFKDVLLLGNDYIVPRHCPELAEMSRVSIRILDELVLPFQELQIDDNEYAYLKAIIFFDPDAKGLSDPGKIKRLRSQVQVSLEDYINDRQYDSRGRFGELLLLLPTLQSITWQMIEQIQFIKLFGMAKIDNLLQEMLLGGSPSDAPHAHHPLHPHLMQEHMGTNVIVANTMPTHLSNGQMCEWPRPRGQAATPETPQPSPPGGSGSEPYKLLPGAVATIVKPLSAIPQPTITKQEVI
Description: protein-binding microarray; COS-7 nuclear extract on double-stranded Agilent 4x180k PBM; binding buffer, salt, pH and temperature not given in the material; high values mean tight binding. The note with it: chain copies: 2; label: 3' end of strand 1 on the slide; dsDNA, one strand shown. The essentials: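 Nuclear extracts of COS-7 cells transiently transfected with a human HNF4α isoform were applied to a custom Agilent SurePrint G3 4x180k array bearing ~44,000 double-stranded ~60-nt test sequences, each in quadruplicate. The bound protein was imaged on an Agilent G2565CA scanner at 2-µm resolution. Binding signal is the normalized, background-corrected gProcessedSignal from Agilent software.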
On to “GTGAGGGAGGAGACTTTGACCTCTGCTAGGGCCTAGGGAGATTAGAGTATCGGTCGA”, for which the binding signal turned out to be 5.43 log2 normalized intensity.

On to “CTTTGCCCCCAGCCTCTCACAGTAGCCCAGGCCTAGGGAGATTAGAGTATCGGTCGA”, for which the binding signal turned out to be 4.6 log2 normalized intensity.

Consider “GGAGAGGATGGGGACAAAGGTCAAGAAAGCGCCTAGGGAGATTAGAGTATCGGTCGA”, for which the binding signal is 5.86 log2 normalized intensity.

For “CCGCGGCGGGCCCTCGACCTTTGCCCTCCAGCCTAGGGAGATTAGAGTATCGGTCGA”, the binding signal was determined as 9.87 log2 normalized intensity.

As to “TGGCTGGCGGCTAGTGTACAGGTGACCTTTGCCTAGGGAGATTAGAGTATCGGTCGA”, the binding signal came to 7.2 log2 normalized intensity.

As for “CTCCCAAGGTATCCTCCTAGAGTCCAAGGTGCCTAGGGAGATTAGAGTATCGGTCGA”, the binding signal turned out to be 2.68 log2 normalized intensity.

On to “TTGCCATGACCTTTGAAGCCCAGAACACTCGCCTAGGGAGATTAGAGTATCGGTCGA”, for which the binding signal was 3.59 log2 normalized intensity.

In the case of “TCAGAGCAGGTGAACGACTTGACAAAGGTCGCCTAGGGAGATTAGAGTATCGGTCGA”, the binding signal turned out to be 3.22 log2 normalized intensity.

Regarding “GGGGCAGGTAAGTACCAATATTTGTTAAGTGCCTAGGGAGATTAGAGTATCGGTCGA”, the binding signal came out at 1.08 log2 normalized intensity.

For “CTGATTTAGCTATTTGACCTTCGGCCTCAAGCCTAGGGAGATTAGAGTATCGGTCGA”, the binding signal is 8.16 log2 normalized intensity.

With “CACCACTAGGAAACTGACCTTTGCTCATGAGCCTAGGGAGATTAGAGTATCGGTCGA”, the binding signal worked out at 6.73 log2 normalized intensity.

As for “ACTTCTGTCTCCAGAAATCAACCTTTGATCGCCTAGGGAGATTAGAGTATCGGTCGA”, the binding signal came to 7.84 log2 normalized intensity.

As for “AGCTTCTCTTTCTAGGTCACCACCTTTTTTGCCTAGGGAGATTAGAGTATCGGTCGA”, the binding signal turned out to be 1.37 log2 normalized intensity.

Turning to “TCAGTCTGGTTGAGGCAAGCAAAAGCCAAGGCCTAGGGAGATTAGAGTATCGGTCGA”, the binding signal was -0.985 log2 normalized intensity.

Turning to “CCTCTCTCTCTCTCTCTCACACACACACACGCCTAGGGAGATTAGAGTATCGGTCGA”, the binding signal is 2.09 log2 normalized intensity.

Regarding “AATATTCTGGCTTCTCGTGAGTATTTTTTCGCCTAGGGAGATTAGAGTATCGGTCGA”, the binding signal is 0.954 log2 normalized intensity.

For “AAGATGGGCATTAGGTGGACAGGGGTGTGTGCCTAGGGAGATTAGAGTATCGGTCGA”, the binding signal was 1.78 log2 normalized intensity.

In the case of “TAAAACCATGCAAATTGCTGACTTTCTGTGGCCTAGGGAGATTAGAGTATCGGTCGA”, the binding signal is -0.773 log2 normalized intensity.

With “GGACCTGAGGCTTTTGAGTCAATAATGGACGCCTAGGGAGATTAGAGTATCGGTCGA”, the binding signal turned out to be 1.21 log2 normalized intensity.

Consider “GGGTCATGCTGGTCTCCTTGCCCCACCCCCGCCTAGGGAGATTAGAGTATCGGTCGA”, for which the binding signal was 5.55 log2 normalized intensity.

On to “TGATAGCCATCTGGTGGACTTTGCTCTGCTGCCTAGGGAGATTAGAGTATCGGTCGA”, for which the binding signal came out at 7.44 log2 normalized intensity.

On to “TTGAGTTTGCTCTGCTACTAACTGCATGACGCCTAGGGAGATTAGAGTATCGGTCGA”, for which the binding signal was -0.452 log2 normalized intensity.

Consider “TCTACACTGCTTACCCTGCAGTGTGACCTTGCCTAGGGAGATTAGAGTATCGGTCGA”, for which the binding signal was 4.19 log2 normalized intensity.

As for “GGGGAAATGACCTTTGTCCAGCTGTGCCGAGCCTAGGGAGATTAGAGTATCGGTCGA”, the binding signal was 6.11 log2 normalized intensity.

Take “GGCTTGATCCCTGAACTTTGCTCCCACCCTGCCTAGGGAGATTAGAGTATCGGTCGA”: the binding signal stood at 5.57 log2 normalized intensity.

With “GCAGAGGCTGCAGAGGTTTCGCAAGGACGTGCCTAGGGAGATTAGAGTATCGGTCGA”, the binding signal is -0.792 log2 normalized intensity.

As to “CTATCTGCCTGCAGGAGAGAGCAAAGTCCAGCCTAGGGAGATTAGAGTATCGGTCGA”, the binding signal came to 7.16 log2 normalized intensity.

As to “AGGGTTCAAACTCCAGCTCTGATACTTTCTGCCTAGGGAGATTAGAGTATCGGTCGA”, the binding signal stood at 3.12 log2 normalized intensity.

Regarding “TTCTGTCCTCTCAAAGTCCACCCGGCCAGCGCCTAGGGAGATTAGAGTATCGGTCGA”, the binding signal worked out at 4.04 log2 normalized intensity.

In the case of “TTGCACTGCTCAGGGTGGGGTCTCGCTGCTGCCTAGGGAGATTAGAGTATCGGTCGA”, the binding signal was determined as -0.755 log2 normalized intensity.

As for “ATAAGTTTTCTCATAAAACACCCACCTTGTGCCTAGGGAGATTAGAGTATCGGTCGA”, the binding signal was found to be -0.452 log2 normalized intensity.

As to “CAGCAATCACCTACCCCCAGATTCTCTGTTGCCTAGGGAGATTAGAGTATCGGTCGA”, the binding signal was 2.35 log2 normalized intensity.

Take “ATGGTTTGACCCTGCGATAAGTAGATACCAGCCTAGGGAGATTAGAGTATCGGTCGA”: the binding signal is 0.964 log2 normalized intensity.

As to “TGAGTAGTGTACGTTGTACCCCACAGGTATGCCTAGGGAGATTAGAGTATCGGTCGA”, the binding signal is 2.94 log2 normalized intensity.

Consider “CCAGGCTGATTTAGCTATTTGACCTTCGGCGCCTAGGGAGATTAGAGTATCGGTCGA”, for which the binding signal was determined as 4.92 log2 normalized intensity.

For “CTTTTCTGCTTTTGGAATTTGACCTCATTTGCCTAGGGAGATTAGAGTATCGGTCGA”, the binding signal amounted to 6.91 log2 normalized intensity.

Consider “CAACTTTCTCCTCCAGGACCTTGCCCTTTAGCCTAGGGAGATTAGAGTATCGGTCGA”, for which the binding signal was found to be 4.23 log2 normalized intensity.

As for “AGAAGTTGGACTTTGTACATTCCAAATACGGCCTAGGGAGATTAGAGTATCGGTCGA”, the binding signal was 6.88 log2 normalized intensity.

Take “TTGCACTGTGCTTTGTTTACTTAACCTTTGGCCTAGGGAGATTAGAGTATCGGTCGA”: the binding signal turned out to be 4.05 log2 normalized intensity.

Consider “CCAAACAGAACAAAGTCCAGTAAGGACAGTGCCTAGGGAGATTAGAGTATCGGTCGA”, for which the binding signal came to 2.51 log2 normalized intensity.

“TCACCAGGATGGGCCATGACCTTTACCCCCGCCTAGGGAGATTAGAGTATCGGTCGA”: the binding signal was 9.28 log2 normalized intensity.

“TCTTAGGAAAGAACAGGTCAAAGGTCAGTTGCCTAGGGAGATTAGAGTATCGGTCGA”: the binding signal came to 9.13 log2 normalized intensity.
